# In article PMC7862700, “An all-to-all approach to the identification of sequence-specific readers for epigenetic DNA modifications on cytosine”:
# Columns and labels:
# Assay in all cases: DAPPL (digital affinity profiling via proximity ligation, sequencing); 10 mM Tris-HCl pH 7.5, 50 mM NaCl, 1 mM DTT, 4% glycerol, room temperature, 30 min; GST-TFs on glutathione beads, 16-mer random dsDNA library, 0.1% formaldehyde crosslink after washing; high values mean tight binding
# FLI1 = biological target: T1, FLI1 (Homo sapiens, UniProt Q01543 1-452); settings: protein: recombinant; tags: N-terminal GST; dsDNA, one strand shown
# T1 sequence: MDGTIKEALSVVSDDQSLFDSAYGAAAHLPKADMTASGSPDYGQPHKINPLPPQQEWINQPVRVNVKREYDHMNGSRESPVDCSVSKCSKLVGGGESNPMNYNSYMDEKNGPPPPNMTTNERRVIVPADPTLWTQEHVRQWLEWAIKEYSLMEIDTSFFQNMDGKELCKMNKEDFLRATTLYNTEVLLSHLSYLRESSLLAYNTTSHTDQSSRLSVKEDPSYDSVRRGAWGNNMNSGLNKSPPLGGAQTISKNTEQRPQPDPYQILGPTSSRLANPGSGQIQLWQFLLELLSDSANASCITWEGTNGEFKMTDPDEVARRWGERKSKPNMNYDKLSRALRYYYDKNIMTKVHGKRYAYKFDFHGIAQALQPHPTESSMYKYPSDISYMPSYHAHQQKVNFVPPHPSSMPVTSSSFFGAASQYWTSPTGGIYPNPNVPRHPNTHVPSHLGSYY
# How it was run: (§1)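 GST fusions of human transcription factors were expressed in yeast and captured with glutathione beads. Once given DNA barcodes and pooled alongside a tag-only sample, they were incubated for 30 min at room temperature with 200 nmole of a random double-stranded 16-mer DNA library in Tris/NaCl/DTT/glycerol buffer, then washed, crosslinked (0.1% formaldehyde), proximity-ligated, PCR-amplified and sequenced on an Illumina NextSeq500. The binding signal of each hexamer is its read frequency for a factor divided by its frequency for the tag-only sample.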
# ELK1 = biological target: T2, ELK1 (Homo sapiens, UniProt P19419 1-428); settings: protein: recombinant; tags: N-terminal GST; dsDNA, one strand shown
# T2 sequence: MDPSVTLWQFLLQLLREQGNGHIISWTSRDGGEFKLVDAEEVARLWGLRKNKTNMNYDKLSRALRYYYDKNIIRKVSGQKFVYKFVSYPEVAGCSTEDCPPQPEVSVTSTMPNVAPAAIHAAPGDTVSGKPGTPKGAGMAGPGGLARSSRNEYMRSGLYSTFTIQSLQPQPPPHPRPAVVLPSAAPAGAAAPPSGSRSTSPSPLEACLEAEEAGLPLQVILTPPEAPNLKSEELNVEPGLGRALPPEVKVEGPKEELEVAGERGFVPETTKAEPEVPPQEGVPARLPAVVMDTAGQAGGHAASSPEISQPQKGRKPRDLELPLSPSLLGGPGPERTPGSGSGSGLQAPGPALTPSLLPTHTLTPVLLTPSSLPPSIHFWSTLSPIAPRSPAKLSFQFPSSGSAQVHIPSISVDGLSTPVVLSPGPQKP
# How it was run: as §1
# GABPA = biological target: T3, GABPA (Homo sapiens, UniProt Q06546 1-454); settings: protein: recombinant; tags: N-terminal GST; dsDNA, one strand shown
# T3 sequence: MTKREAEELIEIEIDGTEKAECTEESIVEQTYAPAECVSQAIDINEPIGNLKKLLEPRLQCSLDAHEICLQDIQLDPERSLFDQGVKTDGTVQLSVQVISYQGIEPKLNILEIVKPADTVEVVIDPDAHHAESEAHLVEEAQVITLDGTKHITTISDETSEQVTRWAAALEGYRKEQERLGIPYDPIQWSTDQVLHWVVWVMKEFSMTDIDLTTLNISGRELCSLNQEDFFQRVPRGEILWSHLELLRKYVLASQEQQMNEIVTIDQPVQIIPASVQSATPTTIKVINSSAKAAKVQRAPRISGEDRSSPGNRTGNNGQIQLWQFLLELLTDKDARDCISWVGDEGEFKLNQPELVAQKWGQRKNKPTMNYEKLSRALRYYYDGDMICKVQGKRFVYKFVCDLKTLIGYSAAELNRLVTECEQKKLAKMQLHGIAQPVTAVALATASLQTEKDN
# How it was run: as §1
# ERG = biological target: T4, ERG (Homo sapiens, UniProt P11308 1-479); settings: protein: recombinant; tags: N-terminal GST; dsDNA, one strand shown
# T4 sequence: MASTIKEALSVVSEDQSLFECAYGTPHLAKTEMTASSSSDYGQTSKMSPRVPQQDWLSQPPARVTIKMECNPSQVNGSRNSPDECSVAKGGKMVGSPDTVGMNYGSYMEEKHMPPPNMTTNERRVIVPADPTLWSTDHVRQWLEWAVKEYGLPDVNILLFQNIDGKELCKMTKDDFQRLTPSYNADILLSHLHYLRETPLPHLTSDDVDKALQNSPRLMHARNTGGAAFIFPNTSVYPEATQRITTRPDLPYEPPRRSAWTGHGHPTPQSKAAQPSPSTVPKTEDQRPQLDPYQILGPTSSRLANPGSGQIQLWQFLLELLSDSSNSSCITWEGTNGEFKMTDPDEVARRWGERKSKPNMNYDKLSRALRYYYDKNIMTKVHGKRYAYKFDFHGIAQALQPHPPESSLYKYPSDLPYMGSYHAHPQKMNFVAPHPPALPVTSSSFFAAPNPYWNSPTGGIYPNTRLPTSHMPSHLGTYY
# How it was run: as §1
# ELF1 = ELF1 (Homo sapiens, UniProt P32519 1-619); settings: protein: recombinant; tags: N-terminal GST; dsDNA, one strand shown
# How it was run: as §1
# EHF = biological target: T5, EHF (Homo sapiens, UniProt Q9NZC4 1-300); settings: protein: recombinant; tags: N-terminal GST; dsDNA, one strand shown
# T5 sequence: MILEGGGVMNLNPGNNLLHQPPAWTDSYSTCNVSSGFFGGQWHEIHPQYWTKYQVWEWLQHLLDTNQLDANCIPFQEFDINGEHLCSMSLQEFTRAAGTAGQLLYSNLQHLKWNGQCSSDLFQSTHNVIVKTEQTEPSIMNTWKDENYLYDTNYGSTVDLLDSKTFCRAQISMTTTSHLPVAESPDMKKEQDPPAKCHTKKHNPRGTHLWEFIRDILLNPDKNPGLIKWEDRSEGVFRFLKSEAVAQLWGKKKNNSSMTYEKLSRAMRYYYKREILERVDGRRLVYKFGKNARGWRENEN
# How it was run: as §1
# SPI1 = SPI1 (Homo sapiens, UniProt P17947 1-270); settings: protein: recombinant; tags: N-terminal GST; dsDNA, one strand shown
# How it was run: as §1
# SPIB = SPIB (Homo sapiens, UniProt Q01892 1-262); settings: protein: recombinant; tags: N-terminal GST; dsDNA, one strand shown
# How it was run: as §1
# ELK3 = biological target: T6, ELK3 (Homo sapiens, UniProt P41970 1-407); settings: protein: recombinant; tags: N-terminal GST; dsDNA, one strand shown
# T6 sequence: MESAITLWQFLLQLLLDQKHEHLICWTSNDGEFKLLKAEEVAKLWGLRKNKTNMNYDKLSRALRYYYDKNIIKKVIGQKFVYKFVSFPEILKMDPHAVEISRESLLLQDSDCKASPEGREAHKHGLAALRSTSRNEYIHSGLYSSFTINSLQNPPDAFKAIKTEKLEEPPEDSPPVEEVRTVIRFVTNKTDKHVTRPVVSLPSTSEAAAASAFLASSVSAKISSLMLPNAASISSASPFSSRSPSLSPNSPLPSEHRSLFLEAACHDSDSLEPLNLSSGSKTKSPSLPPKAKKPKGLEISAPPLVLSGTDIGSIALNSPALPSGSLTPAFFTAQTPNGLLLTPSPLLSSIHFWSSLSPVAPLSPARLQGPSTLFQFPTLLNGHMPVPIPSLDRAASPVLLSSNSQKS
# How it was run: as §1
# FEV = biological target: T7, FEV (Homo sapiens, UniProt Q99581 1-238); settings: protein: recombinant; tags: N-terminal GST; dsDNA, one strand shown
# T7 sequence: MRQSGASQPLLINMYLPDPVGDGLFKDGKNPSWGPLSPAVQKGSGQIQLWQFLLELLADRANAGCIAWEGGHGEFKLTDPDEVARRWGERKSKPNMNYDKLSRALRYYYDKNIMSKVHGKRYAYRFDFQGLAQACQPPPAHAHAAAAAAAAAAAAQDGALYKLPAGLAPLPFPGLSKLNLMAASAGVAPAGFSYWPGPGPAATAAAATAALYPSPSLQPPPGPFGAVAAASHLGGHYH
# How it was run: as §1
# ETV5 = ETV5 (Homo sapiens, UniProt P41161 1-510); settings: protein: recombinant; tags: N-terminal GST; dsDNA, one strand shown
# How it was run: as §1
# HSF1 = HSF1 (Homo sapiens, UniProt Q00613 1-529); settings: protein: recombinant; tags: N-terminal GST; chain copies: 3; dsDNA, one strand shown
# How it was run: as §1
# SPIC = biological target: T8, SPIC (Homo sapiens, UniProt Q8N5J4 1-248); settings: protein: recombinant; tags: N-terminal GST; dsDNA, one strand shown
# T8 sequence: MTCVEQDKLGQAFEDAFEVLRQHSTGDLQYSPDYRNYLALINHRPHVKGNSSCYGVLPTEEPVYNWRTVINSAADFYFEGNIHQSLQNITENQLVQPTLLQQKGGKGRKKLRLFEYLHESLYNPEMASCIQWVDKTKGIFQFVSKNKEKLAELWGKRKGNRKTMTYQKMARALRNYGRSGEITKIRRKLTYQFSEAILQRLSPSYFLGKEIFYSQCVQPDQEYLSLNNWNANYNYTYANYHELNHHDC
# How it was run: as §1
# ELF4 = ELF4 (Homo sapiens, UniProt Q99607 1-663); settings: protein: recombinant; tags: N-terminal GST; dsDNA, one strand shown
# How it was run: as §1
# ELK4 = biological target: T9, ELK4 (Homo sapiens, UniProt P28324-2 1-405); settings: protein: recombinant; tags: N-terminal GST; dsDNA, one strand shown
# T9 sequence: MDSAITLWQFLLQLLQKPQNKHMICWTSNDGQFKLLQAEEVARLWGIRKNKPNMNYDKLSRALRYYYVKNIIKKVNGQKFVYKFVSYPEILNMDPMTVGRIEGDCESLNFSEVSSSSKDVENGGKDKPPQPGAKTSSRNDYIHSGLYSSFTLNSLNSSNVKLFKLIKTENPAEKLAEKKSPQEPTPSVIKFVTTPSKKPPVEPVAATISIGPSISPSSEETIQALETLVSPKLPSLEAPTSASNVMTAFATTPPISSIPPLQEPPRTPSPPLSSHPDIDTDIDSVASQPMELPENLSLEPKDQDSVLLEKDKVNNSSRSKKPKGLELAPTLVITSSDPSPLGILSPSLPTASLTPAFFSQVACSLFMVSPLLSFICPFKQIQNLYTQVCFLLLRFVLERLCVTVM
# How it was run: as §1
# ETV2 = biological target: T10, ETV2 (Homo sapiens, UniProt O00321 1-342); settings: protein: recombinant; tags: N-terminal GST; dsDNA, one strand shown
# T10 sequence: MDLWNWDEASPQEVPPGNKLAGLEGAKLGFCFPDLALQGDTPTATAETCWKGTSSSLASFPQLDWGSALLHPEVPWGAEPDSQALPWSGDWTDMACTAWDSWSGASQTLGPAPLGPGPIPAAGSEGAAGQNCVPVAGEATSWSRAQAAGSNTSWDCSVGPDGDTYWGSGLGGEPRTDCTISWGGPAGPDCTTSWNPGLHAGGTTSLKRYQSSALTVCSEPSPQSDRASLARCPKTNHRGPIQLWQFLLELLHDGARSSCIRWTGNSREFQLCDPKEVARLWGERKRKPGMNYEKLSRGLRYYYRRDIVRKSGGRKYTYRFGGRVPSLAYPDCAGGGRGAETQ
# How it was run: as §1
# ELF3 = biological target: T11, ELF3 (Homo sapiens, UniProt P78545 1-371); settings: protein: recombinant; tags: N-terminal GST; dsDNA, one strand shown
# T11 sequence: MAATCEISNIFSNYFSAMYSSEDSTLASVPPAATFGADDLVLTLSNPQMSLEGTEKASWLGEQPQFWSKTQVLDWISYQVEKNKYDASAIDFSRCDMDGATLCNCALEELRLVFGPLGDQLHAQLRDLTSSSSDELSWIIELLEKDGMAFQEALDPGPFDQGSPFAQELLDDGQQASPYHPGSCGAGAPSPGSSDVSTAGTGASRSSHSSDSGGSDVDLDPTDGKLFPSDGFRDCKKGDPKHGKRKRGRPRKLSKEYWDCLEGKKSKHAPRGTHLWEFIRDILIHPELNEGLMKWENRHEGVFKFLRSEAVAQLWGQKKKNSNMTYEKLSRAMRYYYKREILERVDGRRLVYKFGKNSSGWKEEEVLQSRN
# How it was run: as §1
# ETV1 = ETV1 (Homo sapiens, UniProt P50549 1-477); settings: protein: recombinant; tags: N-terminal GST; dsDNA, one strand shown
# How it was run: as §1
# Chain of ETV1 (P50549 whole entry): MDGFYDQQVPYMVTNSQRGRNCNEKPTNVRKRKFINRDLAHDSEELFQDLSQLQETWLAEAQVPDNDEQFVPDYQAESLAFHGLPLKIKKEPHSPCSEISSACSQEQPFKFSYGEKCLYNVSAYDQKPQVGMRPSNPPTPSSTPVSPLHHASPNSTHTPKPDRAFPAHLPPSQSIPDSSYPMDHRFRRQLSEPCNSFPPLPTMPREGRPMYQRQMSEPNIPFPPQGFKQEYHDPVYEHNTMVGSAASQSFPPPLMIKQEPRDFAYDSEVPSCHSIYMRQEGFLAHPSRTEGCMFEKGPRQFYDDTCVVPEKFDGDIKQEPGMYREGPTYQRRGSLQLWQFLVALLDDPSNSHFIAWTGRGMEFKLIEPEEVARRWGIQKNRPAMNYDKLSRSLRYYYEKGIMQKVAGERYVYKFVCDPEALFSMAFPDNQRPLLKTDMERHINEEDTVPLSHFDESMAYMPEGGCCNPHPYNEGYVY
# Chain of HSF1 (Q00613 whole entry): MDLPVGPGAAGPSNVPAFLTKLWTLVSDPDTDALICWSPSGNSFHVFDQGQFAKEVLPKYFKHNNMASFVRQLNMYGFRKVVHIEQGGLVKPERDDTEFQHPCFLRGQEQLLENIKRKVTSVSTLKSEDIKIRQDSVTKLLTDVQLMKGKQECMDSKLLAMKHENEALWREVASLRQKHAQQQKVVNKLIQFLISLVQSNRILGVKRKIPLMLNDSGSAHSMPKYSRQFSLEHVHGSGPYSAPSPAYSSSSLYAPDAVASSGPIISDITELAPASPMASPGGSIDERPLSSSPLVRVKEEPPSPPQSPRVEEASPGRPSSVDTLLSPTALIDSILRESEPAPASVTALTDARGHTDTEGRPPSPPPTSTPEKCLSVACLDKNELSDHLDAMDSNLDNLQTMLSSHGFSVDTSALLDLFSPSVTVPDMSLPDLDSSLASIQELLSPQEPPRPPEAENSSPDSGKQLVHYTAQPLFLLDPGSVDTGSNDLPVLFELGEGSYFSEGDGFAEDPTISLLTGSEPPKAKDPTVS
# Chain of ELF1 (P32519 whole entry): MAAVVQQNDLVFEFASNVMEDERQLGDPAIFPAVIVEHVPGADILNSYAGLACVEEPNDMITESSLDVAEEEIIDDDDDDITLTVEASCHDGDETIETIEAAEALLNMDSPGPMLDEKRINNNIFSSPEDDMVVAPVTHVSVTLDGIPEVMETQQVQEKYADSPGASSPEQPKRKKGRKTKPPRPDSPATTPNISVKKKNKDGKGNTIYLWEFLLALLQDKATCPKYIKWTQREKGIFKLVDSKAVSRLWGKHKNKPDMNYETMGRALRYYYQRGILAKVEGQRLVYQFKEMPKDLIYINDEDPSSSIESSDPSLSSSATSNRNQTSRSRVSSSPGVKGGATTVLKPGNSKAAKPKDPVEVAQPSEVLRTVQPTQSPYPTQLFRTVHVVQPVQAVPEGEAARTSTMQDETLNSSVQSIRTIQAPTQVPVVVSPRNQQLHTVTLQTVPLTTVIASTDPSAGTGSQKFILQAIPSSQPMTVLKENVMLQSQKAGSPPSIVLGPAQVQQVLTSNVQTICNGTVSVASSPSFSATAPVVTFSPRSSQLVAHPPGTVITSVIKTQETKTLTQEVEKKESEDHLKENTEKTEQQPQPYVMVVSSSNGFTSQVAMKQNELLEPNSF
# Chain of ETV5 (P41161 whole entry): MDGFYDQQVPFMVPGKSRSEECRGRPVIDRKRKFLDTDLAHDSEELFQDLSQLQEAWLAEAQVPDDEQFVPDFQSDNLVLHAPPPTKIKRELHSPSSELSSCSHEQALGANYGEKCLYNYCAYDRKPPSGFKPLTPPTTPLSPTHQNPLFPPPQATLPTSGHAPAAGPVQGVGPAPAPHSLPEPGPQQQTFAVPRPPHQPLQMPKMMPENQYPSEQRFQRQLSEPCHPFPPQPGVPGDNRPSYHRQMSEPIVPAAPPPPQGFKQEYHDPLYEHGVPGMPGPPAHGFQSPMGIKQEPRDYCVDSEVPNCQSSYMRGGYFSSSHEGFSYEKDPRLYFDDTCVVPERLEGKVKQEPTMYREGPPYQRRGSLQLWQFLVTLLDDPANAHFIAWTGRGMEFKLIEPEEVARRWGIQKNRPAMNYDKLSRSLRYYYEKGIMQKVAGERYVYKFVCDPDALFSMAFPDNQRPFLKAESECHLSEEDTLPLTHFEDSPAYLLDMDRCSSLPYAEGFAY
# Chain of ELF4 (Q99607 whole entry): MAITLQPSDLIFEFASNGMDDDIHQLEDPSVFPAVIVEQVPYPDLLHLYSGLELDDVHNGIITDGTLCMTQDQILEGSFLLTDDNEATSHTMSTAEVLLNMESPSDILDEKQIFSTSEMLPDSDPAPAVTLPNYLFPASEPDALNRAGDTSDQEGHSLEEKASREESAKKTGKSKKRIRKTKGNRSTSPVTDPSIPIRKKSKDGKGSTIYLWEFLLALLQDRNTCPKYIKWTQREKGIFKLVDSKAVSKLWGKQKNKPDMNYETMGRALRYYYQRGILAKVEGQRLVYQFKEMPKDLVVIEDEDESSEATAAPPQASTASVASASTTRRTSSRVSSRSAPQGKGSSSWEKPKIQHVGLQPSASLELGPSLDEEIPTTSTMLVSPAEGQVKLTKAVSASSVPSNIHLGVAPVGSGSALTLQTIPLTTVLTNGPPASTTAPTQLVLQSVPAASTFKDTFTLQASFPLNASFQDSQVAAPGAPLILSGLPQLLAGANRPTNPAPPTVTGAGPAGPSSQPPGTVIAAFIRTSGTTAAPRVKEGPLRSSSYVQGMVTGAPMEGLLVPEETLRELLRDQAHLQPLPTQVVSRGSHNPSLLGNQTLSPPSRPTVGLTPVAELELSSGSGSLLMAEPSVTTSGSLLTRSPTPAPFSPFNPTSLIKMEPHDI
# Chain of SPIB (Q01892 whole entry): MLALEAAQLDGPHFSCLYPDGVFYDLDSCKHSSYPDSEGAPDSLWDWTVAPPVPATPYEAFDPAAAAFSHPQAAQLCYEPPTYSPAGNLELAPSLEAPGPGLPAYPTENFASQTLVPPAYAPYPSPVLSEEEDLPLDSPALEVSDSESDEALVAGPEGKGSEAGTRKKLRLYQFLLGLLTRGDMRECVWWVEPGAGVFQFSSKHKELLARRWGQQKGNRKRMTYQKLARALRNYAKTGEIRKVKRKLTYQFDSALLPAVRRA
sequence,measurement,setting,value
CCGTCC,binding signal,FLI1,"1.37 fold enrichment (6-mer frequency, TF over GST control)"
same,binding signal,ELK1,"1.37 fold enrichment (6-mer frequency, TF over GST control)"
same,binding signal,GABPA,"1.29 fold enrichment (6-mer frequency, TF over GST control)"
same,binding signal,ERG,"1.42 fold enrichment (6-mer frequency, TF over GST control)"
same,binding signal,ELF1,"1.37 fold enrichment (6-mer frequency, TF over GST control)"
same,binding signal,EHF,"1.42 fold enrichment (6-mer frequency, TF over GST control)"
same,binding signal,SPI1,"1.21 fold enrichment (6-mer frequency, TF over GST control)"
same,binding signal,SPIB,"1.25 fold enrichment (6-mer frequency, TF over GST control)"
same,binding signal,ELK3,"1.39 fold enrichment (6-mer frequency, TF over GST control)"
same,binding signal,FEV,"1.38 fold enrichment (6-mer frequency, TF over GST control)"
same,binding signal,ETV5,"1.26 fold enrichment (6-mer frequency, TF over GST control)"
same,binding signal,HSF1,"1.03 fold enrichment (6-mer frequency, TF over GST control)"
same,binding signal,SPIC,"1.39 fold enrichment (6-mer frequency, TF over GST control)"
same,binding signal,ELF4,"1.37 fold enrichment (6-mer frequency, TF over GST control)"
same,binding signal,ELK4,"1.28 fold enrichment (6-mer frequency, TF over GST control)"
same,binding signal,ETV2,"1.8 fold enrichment (6-mer frequency, TF over GST control)"
same,binding signal,ELF3,"1.43 fold enrichment (6-mer frequency, TF over GST control)"
same,binding signal,ETV1,"1.38 fold enrichment (6-mer frequency, TF over GST control)"
